PubChem BioAssay (Tox21)
Inconclusive results are not listed. Entries that show only a call come without a potency. Activity calls are given as the source filed them. Unless noted, calls come from the whole dose curve.

Tests used:
[1] = Nuclear factor erythroid 2-related factor 2/antioxidant responsive element (Nrf2/ARE) small molecule agonists: qHTS cell viability counter screen in human keratinocytes (AID 1919968; active = well fitted curve in the direction sought with a large enough effect in the repeat runs; an effect the other way counts as inactive or inconclusive; note: nearly all actives have a fitted effect of over 55% in size); details: KeratinoSens HaCaT ARE cells viability, CellTiter-Fluor, 24 h; series mostly up to 92.4 µM
Method in brief: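 HaCaT ARE reporter line, 1,500 cells/well; 5 h settle, 37 C/5% CO2; cpd in DMSO pinned; 23 h exposure; CellTiter-Fluor, 1 h; fluorescence.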

[2] = Nuclear factor erythroid 2-related factor 2/antioxidant responsive element (Nrf2/ARE) small molecule agonists: luciferase reporter gene qHTS assay in human keratinocytes (AID 1919969); details: KeratinoSens HaCaT ARE-luciferase, luminescence, 24 h; series mostly up to 92.4 µM; note: nearly all actives have a fitted effect of over 35% in size; note: potency is the fitted concentration of half-maximal effect
[3] = biological target: Gonadotropin-releasing hormone receptor (Homo sapiens) (UniProt P30968); experiment: Human gonadotropin-releasing hormone receptor (GnRHR) small molecule agonists, calcium flux assay in GnRHR-HEK293 cells (AID 1920063); details: calcium flux fluorescence, agonist mode; series mostly up to 57.6 µM; note: nearly all actives have a fitted effect of over 35% in size
Gonadotropin-releasing hormone receptor (Homo sapiens), sequence (P30968 whole entry, looked up): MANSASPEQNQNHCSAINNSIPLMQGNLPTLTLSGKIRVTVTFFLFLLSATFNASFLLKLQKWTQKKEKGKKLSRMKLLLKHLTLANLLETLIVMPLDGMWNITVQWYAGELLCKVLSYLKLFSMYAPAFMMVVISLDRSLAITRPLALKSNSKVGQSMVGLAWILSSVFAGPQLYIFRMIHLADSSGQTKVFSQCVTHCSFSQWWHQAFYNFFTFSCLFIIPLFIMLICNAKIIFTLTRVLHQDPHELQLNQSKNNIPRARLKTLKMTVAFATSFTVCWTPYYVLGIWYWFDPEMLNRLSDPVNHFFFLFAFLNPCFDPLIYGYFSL
Method in brief: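 GnRHR-HEK293, 1500 cells/well, 18 h 37 C/5% CO2; Ca dye 1 h 37 C; cpd pinned (DMSO), agonist mode; kinetic FL 480/540, 3 min, 1 s reads; 15 conc, n=3.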

[4] = biological target: KiSS-1 receptor (Homo sapiens) (UniProt Q969F8); experiment: Human kisspeptin (KISS1R) small molecule agonists, calcium flux assay in KISS1R-HEK293 cells (AID 1920064; active = well fitted curve in the direction sought with a large enough effect in the repeat runs; an effect the other way counts as inactive or inconclusive); details: KISS1R-HEK293, calcium flux fluorescence, agonist; series mostly up to 76.8 µM
KiSS-1 receptor (Homo sapiens), sequence (Q969F8 whole entry, looked up): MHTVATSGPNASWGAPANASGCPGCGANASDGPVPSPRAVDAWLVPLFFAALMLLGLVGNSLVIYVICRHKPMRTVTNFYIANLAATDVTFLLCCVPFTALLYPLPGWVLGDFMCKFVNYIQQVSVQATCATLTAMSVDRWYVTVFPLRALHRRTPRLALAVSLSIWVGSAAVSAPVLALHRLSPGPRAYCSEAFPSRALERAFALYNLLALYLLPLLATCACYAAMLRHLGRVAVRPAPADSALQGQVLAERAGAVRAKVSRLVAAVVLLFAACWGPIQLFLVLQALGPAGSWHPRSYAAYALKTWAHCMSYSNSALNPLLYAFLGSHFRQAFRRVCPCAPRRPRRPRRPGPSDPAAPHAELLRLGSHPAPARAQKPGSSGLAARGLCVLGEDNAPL
Method in brief: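 Stable human KISS1R HEK293 line; 18 h plating, 37 C/5% CO2; calcium dye 1 h 37 C; compound pin transfer; kinetic fluorescence Ex/Em 480/540, 3 min.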

[5] = G protein-coupled receptor (GPCR) small molecule agonists, calcium flux assay: HEK293 wild type cell line counter screen (AID 1920065); details: HEK293 WT calcium flux, fluorescence, agonist mode; series mostly up to 57.6 µM
Method in brief: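 Kinetic fluorescence at Ex/Em 480/540, recorded every second over 3 min, served as the read-out after compound addition. Each compound was tested at 15 concentrations in triplicate on cells pre-loaded with calcium dye for 1 h.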

[6] = p53 small molecule agonists, cell-based qHTS assay with human liver microsomes (AID 1963577); details: HCT-116 p53RE-bla with human liver microsomes, ratio, 16 h; series mostly up to 66 µM;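 note: p53 response element beta-lactamase reporter cells with liver microsomes plus NADPH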
Method in brief: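 In this qHTS, p53 response-element beta-lactamase cells receive test compound together with a microsome/NADPH activating system (0.5 mg/mL final each) and are incubated 16 h at 37 C before LiveBLAzer fluorescence detection.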

[7] = p53 small molecule agonists, cell-based qHTS assay with rat liver microsomes (AID 1963578); details: HCT-116 p53RE-bla, beta-lactamase ratio, 16 h; series mostly up to 66 µM
Method in brief: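 Agonist mode in p53RE-bla reporter cells, with compounds co-incubated 16 h at 37 C alongside 0.5 mg/mL rat liver microsomes and 0.5 mg/mL NADPH (final), followed by a 2 h LiveBLAzer detection step.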

[8] = p53 small molecule agonists, cell-based qHTS assay: qHTS cell viability counter screen (AID 1963581); details: p53RE-bla HCT-116 viability, ATP luminescence, 16 h; series mostly up to 66 µM; note: nearly all actives have a fitted effect of over 45% in size
Method in brief: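 HCT-116 p53RE-bla cells, 4,000/well, plated 5 h before compound pin transfer; 16 h at 37 C; bla substrate 2 h RT; then CellTiter-Glo, 30 min RT, luminescence.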

[9] = p53 small molecule agonists, cell-based qHTS assay (AID 1963582; active = well fitted activation curve with a large enough effect in the signal ratio in the repeat runs, not every such curve was filed as active; the % refers to the signal ratio); details: HCT-116 p53RE-bla reporter, beta-lactamase FRET ratio, 16 h; series mostly up to 66 µM
Method in brief: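 Reporter line: p53RE-bla. Pre-incubation 5 h, 37 C, 5% CO2; compound (DMSO, pin tool) 16 h, 37 C; B/G FRET substrate 2 h RT; fluorescence intensity read.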

[10] = biological target: 5-hydroxytryptamine receptor 2A (Homo sapiens) (UniProt P28223); experiment: 5-hydroxytryptamine receptor 2A (HTR2A) small molecule antagonists, cell-based qHTS assay (AID 1963586); details: HTR2A-CHO cells, DOI-induced calcium flux, fluorescence; series mostly up to 61.5 µM; note: nearly all actives have a fitted effect of over 45% in size
5-hydroxytryptamine receptor 2A (Homo sapiens), sequence (P28223 whole entry, looked up): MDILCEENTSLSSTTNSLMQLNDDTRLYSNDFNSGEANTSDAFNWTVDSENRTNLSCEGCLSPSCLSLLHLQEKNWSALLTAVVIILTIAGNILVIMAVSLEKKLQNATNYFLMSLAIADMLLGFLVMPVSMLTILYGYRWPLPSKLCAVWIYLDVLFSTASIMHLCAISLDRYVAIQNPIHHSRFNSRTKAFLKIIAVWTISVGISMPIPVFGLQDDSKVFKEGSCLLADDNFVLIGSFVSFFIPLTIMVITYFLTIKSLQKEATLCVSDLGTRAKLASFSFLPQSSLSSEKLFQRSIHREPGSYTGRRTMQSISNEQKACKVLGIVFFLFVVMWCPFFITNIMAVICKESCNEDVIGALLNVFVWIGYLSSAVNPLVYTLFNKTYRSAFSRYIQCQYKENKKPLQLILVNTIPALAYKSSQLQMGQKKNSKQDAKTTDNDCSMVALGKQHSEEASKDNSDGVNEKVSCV
Method in brief: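 Antagonist-mode intracellular calcium assay: DOI (4 nM) added after 5 min compound pre-incubation at room temperature to dye-loaded HTR2A-CHO cells. Fluorescence followed for 3 min, sampled every second.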

[11] = biological target: 5-hydroxytryptamine receptor 2A (Homo sapiens) (UniProt P28223); experiment: 5-hydroxytryptamine receptor 2A (HTR2A) small molecule agonists, cell-based qHTS assay (AID 1963587); details: HTR2A-CHO cells, calcium flux fluorescence, agonist mode; series mostly up to 76.8 µM; note: nearly all actives have a fitted effect of over 30% in size
Method in brief: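 CHO cells stably expressing human HTR2A, plated 18 h, loaded with calcium dye 1 h at 37 C. Agonist mode: compounds added and intracellular calcium fluorescence recorded kinetically for 2 min at 1 sec intervals.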

[12] = biological target: Muscarinic acetylcholine receptor M1 (Homo sapiens) (UniProt P11229); experiment: Cholinergic receptor muscarinic 1 (CHRM1) small molecule antagonists, cell-based qHTS assay (AID 1963588); details: CHRM1-CHO antagonist mode, calcium flux fluorescence; series mostly up to 61.5 µM; note: nearly all actives have a fitted effect of over 40% in size; note: potency is the fitted concentration of half-maximal effect
Muscarinic acetylcholine receptor M1 (Homo sapiens), sequence (P11229 whole entry, looked up): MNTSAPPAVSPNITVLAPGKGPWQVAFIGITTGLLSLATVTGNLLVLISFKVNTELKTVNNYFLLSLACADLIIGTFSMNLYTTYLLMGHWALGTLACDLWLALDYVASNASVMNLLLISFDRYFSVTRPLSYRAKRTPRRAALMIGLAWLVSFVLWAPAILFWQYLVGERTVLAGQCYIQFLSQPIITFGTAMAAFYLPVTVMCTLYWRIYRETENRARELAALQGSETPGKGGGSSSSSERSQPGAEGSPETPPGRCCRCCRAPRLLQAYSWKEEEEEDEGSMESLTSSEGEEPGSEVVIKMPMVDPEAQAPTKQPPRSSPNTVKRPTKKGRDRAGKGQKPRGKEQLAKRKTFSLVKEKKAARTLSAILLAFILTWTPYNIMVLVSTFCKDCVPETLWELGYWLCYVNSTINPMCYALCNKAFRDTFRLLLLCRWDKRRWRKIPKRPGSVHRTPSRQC
Method in brief: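 CHRM1-CHO calcium-flux assay, antagonist mode. Cells were seeded 18 h, dye-loaded 1 h at 37 C and given compound for 5 min at RT, then acetylcholine was added at 50nM. FDSS fluorescence was read 3 min; 15 concentrations, three runs.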

[13] = biological target: Muscarinic acetylcholine receptor M1 (Homo sapiens) (UniProt P11229); experiment: Cholinergic receptor muscarinic 1 (CHRM1) small molecule agonists, cell-based qHTS assay (AID 1963589); details: CHRM1-CHO cells, agonist mode, calcium flux fluorescence; series mostly up to 76.8 µM; note: nearly all actives have a fitted effect of over 35% in size
Method in brief: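 Human M1 in stable CHO line; 18 h plating, 1 h dye load 37 C; cpd added (agonist mode); Ca2+ fluorescence kinetic read, 1 s intervals; 15 conc, 3 runs.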

[14] = cAMP Responsive Elements (CRE) small molecule agonists, cell-based qHTS assay (AID 1963590); details: CRE-bla HEK293T, beta-lactamase FRET ratio, 3 h; series mostly up to 92.4 µM
Method in brief: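 HEK 293T CRE-bla, 2,000 cells/well, 18 h preincubation 37 C/5% CO2; cpds (DMSO) pinned, 3 h; LiveBLAzer B/G FRET substrate, 2 h RT.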

[15] = cAMP Responsive Elements (CRE) small molecule antagonists, cell-based qHTS assay (AID 1963591; active = well fitted inhibition curve with a large enough effect in the signal ratio in the repeat runs, not every such curve was filed as active; the % refers to the signal ratio); details: CRE-bla HEK293T, beta-lactamase FRET ratio; series mostly up to 92.4 µM
Method in brief: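 Beta-lactamase reporter read by FRET substrate (LiveBLAzer B/G) after 2 h at room temperature. CRE-bla HEK293T cells had received compound plus 0.25 uM (final) NKH477 for 3 h at 37 °C.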

[16] = biological target: Beta-2 adrenergic receptor (Homo sapiens) (UniProt P07550); experiment: Adrenergic beta2 receptor (ADRB2) small molecule antagonists, cell-based qHTS assay (AID 1963592); details: CHO-ADRB2 cells, isoproterenol-stimulated cAMP HTRF ratio, 0.5 h; series mostly up to 92.4 µM; note: nearly all actives have a fitted effect of over 50% in size
Beta-2 adrenergic receptor (Homo sapiens), sequence (P07550 whole entry, looked up): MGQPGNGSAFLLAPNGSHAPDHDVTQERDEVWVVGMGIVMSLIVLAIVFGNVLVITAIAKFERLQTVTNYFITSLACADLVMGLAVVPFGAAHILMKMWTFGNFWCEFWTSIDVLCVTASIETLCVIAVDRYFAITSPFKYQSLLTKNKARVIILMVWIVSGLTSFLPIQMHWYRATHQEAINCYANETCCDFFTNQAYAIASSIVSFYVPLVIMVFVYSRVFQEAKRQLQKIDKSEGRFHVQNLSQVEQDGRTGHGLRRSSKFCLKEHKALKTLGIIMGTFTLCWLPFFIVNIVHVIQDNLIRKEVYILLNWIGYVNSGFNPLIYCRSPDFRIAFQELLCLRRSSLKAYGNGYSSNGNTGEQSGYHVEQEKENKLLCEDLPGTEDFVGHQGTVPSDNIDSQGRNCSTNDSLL
Method in brief: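 Cells (CHO, stable ADRB2 overexpression) incubated 18-20hr at 37C; compounds added from DMSO; agonist mix (1nM isoproterenol, 100uM IBMX, 25uM Ro-20-1724) added; 0.5hr RT; d2-cAMP and anti-cAMP-cryptate added; 1hr RT; 665/615 nm read.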

[17] = biological target: D(2) dopamine receptor (Homo sapiens) (UniProt P14416); experiment: Dopamine D2 receptor (DRD2) small molecule agonists, cell-based qHTS assay (AID 1963594); details: HEK293-DRD2 cAMP HTRF, agonist mode, 30 min; series mostly up to 92.4 µM; note: nearly all actives have a fitted effect of over 35% in size
D(2) dopamine receptor (Homo sapiens), sequence (P14416 whole entry, looked up): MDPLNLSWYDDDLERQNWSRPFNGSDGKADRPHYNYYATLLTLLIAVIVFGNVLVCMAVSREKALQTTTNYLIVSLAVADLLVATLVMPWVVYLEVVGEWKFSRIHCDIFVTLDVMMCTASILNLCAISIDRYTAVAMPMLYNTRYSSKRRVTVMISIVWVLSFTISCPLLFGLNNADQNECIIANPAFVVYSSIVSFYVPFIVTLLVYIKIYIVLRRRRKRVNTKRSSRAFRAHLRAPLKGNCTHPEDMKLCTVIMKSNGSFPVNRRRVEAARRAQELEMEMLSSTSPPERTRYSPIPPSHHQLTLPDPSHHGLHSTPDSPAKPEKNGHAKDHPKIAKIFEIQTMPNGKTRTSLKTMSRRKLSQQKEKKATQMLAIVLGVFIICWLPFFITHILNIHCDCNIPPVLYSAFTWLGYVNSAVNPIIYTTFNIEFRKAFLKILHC
Method in brief: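 HEK293 cells stably expressing human DRD2, pre-treated with PDE inhibitor Ro20-1724 (0.1 mM final) and compound 10 min at room temperature, then stimulated with NKH477 (200nM […]) for 30 min. cAMP read by HTRF (665/620 nm).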

[18] = biological target: D(2) dopamine receptor (Homo sapiens) (UniProt P14416); experiment: Dopamine D2 receptor (DRD2) small molecule antagonists, cell-based qHTS assay (AID 1963595; active = well fitted inhibition curve with a large enough effect in the signal ratio in the repeat runs, with a control signal flat; the % refers to the signal ratio); details: HEK293-DRD2 cAMP HTRF antagonist mode; series mostly up to 92.4 µM
Method in brief: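 Readout: HTRF cAMP, cAMP-d2 competing with cellular cAMP for anti-cAMP cryptate, read after 1 h. Cells: DRD2-HEK293. Conditions: 0.1 mM Ro20-1724, 12 nM quinpirole, 200 nM NKH477, 30 min RT.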

[19] = biological target: Beta-2 adrenergic receptor (Homo sapiens) (UniProt P07550); experiment: Adrenergic beta2 receptor (ADRB2) small molecule agonists, cell-based qHTS assay (AID 1963593); details: CHO-ADRB2 cells, cAMP HTRF, 30 min; series mostly up to 92.4 µM;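 note: CHO cells stably overexpressing human ADRB2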
Method in brief: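 CHO cells stably over-expressing ADRB2 were plated overnight at 37C, then dosed with compounds plus a stimulation mix containing 100uM IBMX and 25uM Ro-20-1724 for 0.5hr at room temperature. cAMP was measured by HTRF competition, 1hr.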

Row | SMILES | Potency [1] | Potency [2] | Potency [3] | Potency [4] | Potency [5] | Potency [6] | Potency [7] | Potency [8] | Potency [9] | Potency [10] | Potency [11] | Potency [12] | Potency [13] | Potency [14] | Potency [15] | Potency [16] | Potency [17] | Potency [18] | Potency [19]
1 | COC(=O)c1ccccc1C(=O)c1ccc(OCCN2CCCCC2)cc1 | inactive | inactive | inactive | inactive | inactive | inactive | inactive | inactive | inactive | inactive | inactive | 0.0365 µM (active) | inactive | inactive | inactive | inactive | inactive | inactive | –
2 | O=C(OC(=O)c1ccccc1)c1ccccc1 | inactive | inactive | inactive | inactive | inactive | inactive | inactive | inactive | inactive | inactive | inactive | inactive | inactive | inactive | inactive | inactive | inactive | inactive | inactive
3 | CC(=O)c1ccc(O)c(C(N)=O)c1 | inactive | inactive | inactive | inactive | inactive | inactive | inactive | inactive | inactive | inactive | inactive | – | inactive | inactive | inactive | inactive | inactive | inactive | inactive
4 | CC(C)(c1ccccc1)c1ccc(Nc2ccc(C(C)(C)c3ccccc3)cc2)cc1 | inactive | inactive | inactive | inactive | inactive | inactive | inactive | inactive | inactive | – | inactive | inactive | – | inactive | inactive | inactive | inactive | inactive | inactive
5 | CC1=CCC(C(C)(C)O)CC1 (configuration not stated) | inactive | inactive | inactive | inactive | inactive | inactive | inactive | inactive | – | inactive | inactive | inactive | inactive | inactive | inactive | inactive | inactive | inactive | inactive
6 | O=C1CCC(=O)O1 | inactive | inactive | inactive | inactive | inactive | inactive | inactive | inactive | inactive | inactive | inactive | inactive | inactive | inactive | inactive | inactive | inactive | inactive | inactive
7 | Cc1ccc(S(=O)(=O)NC(=O)NC2CCCCCCC2)cc1 | inactive | inactive | inactive | inactive | inactive | inactive | inactive | inactive | inactive | inactive | inactive | inactive | inactive | inactive | inactive | inactive | inactive | inactive | inactive
8 | CC(C)C(=O)OC(=O)C(C)C | inactive | inactive | inactive | inactive | inactive | inactive | inactive | inactive | inactive | inactive | inactive | inactive | inactive | inactive | inactive | inactive | inactive | inactive | inactive
9 | c1ccc2c(c1)CCc1ccccc1N2 | inactive | 61.4 µM (active) | inactive | inactive | inactive | inactive | inactive | inactive | inactive | inactive | inactive | inactive | inactive | inactive | inactive | – | inactive | inactive | inactive
10 | C[N+](C)(C)CC(O)CCl (configuration not stated) | inactive | inactive | inactive | inactive | inactive | inactive | inactive | inactive | inactive | inactive | inactive | inactive | inactive | inactive | inactive | inactive | inactive | inactive | –
11 | C=CC(C)CCC=C(C)C (configuration not stated) | inactive | inactive | inactive | inactive | inactive | inactive | inactive | inactive | inactive | inactive | inactive | inactive | inactive | inactive | inactive | inactive | inactive | inactive | inactive
